Assay results from PubChem BioAssay (NCATS).
Records with an inconclusive call do not appear. Active and inactive are the calls of the source. Unless noted, calls come from the whole dose curve; as a rule, active = well fitted curve in the direction sought with a large enough effect; inconclusive = small, poorly fitted or top-dose-only effect, or another doubt; inactive = no such curve, though single readings can be large; an effect the other way counts as inactive or inconclusive.

Experiments:
[1] = molecular target: Lysosomal acid glucosylceramidase (Homo sapiens) (UniProt P04062); test: Glucocerebrosidase-p2 (AID 348; in the data active = potency below about 10 µM; note: potency is the fitted concentration of half-maximal effect); conditions: purified GBA, blue fluorogenic substrate, 40 min
Chain of Lysosomal acid glucosylceramidase (Homo sapiens) (P04062 whole entry, looked up): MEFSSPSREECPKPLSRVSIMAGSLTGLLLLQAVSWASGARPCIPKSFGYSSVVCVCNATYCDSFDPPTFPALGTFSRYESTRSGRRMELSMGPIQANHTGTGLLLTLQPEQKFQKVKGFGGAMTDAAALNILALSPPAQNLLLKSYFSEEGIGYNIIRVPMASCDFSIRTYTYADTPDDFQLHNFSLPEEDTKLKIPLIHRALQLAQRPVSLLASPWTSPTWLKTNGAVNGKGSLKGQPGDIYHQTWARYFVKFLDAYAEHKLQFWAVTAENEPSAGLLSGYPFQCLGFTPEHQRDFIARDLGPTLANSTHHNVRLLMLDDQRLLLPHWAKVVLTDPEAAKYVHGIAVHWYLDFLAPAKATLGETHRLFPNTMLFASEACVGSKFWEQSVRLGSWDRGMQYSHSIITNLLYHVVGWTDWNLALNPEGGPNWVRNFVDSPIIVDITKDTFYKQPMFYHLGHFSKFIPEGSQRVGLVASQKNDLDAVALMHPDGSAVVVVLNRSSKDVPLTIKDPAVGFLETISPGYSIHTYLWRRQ
Outline: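 Normal human glucocerebrosidase (0.2 nM) with blue fluorogenic substrate (80 uM final) in citrate/phosphate pH 5.9 with 10mM sodium taurocholate, 0.01% tween-20; 40 min RT, NaOH/glycine stop; fluorescence Ex 365/Em 440; AC50 from a titration from 0.6 nM upwards.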

[2] = AP1 Signaling Pathway (AID 357; active = well fitted curve in either direction with a large enough effect, not every such curve was filed as active;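 note: ME-180 reporter cells stimulated with EGF at its EC50 level; % is set by controls: 0 for no effect and ±100 for the full control effect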); conditions: ME-180 AP-1-bla reporter, EGF-induced, beta-lactamase ratio, 5 h; at 7.69 µM (top of the series) unless noted
Outline: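 A ratiometric CCF4 readout (405 nm excitation; 460 and 530 nm emission) quantified AP-1-driven beta-lactamase in ME-180 cells after 5 h with compound and EC50 EGF; AC50 values were derived for activators and inhibitors.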

[3] = NFAT Signaling Pathway (AID 444; active = well fitted curve in either direction with a large enough effect, not every such curve was filed as active;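 note: carbachol stimulus at about its EC50 of 1 µM final; % is set by controls: 0 for no effect and ±100 for the full control effect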); conditions: Jurkat NFAT-bla M1, carbachol, beta-lactamase ratio, 5 h; at 7.69 µM (top of the series) unless noted
Outline: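 Jurkat cells with NFAT-driven β-lactamase reporter and co-expressed M1 receptor, stimulated with carbachol (final 1 uM, ~EC50), compound titration, 5 h at 37 °C. CCF4 loaded 1 h at RT; 460/530 nm ratio gave %activity and AC50.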

[4] = Stat Signaling Pathway (AID 446; active = well fitted curve in either direction with a large enough effect, not every such curve was filed as active;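 note: ME-180 cervical cancer cells given 40 pM IL-6 alongside compound; SIE-controlled beta-lactamase reporter measured as 460/530 nm FRET emission ratio; % is set by controls: 0 for no effect and ±100 for the full control effect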); conditions: ME-180 (cervical carcinoma) SIE beta-lactamase reporter, IL-6 stimulated, 5 h; at 7.69 µM (top of the series) unless noted
Outline: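 Overnight-plated ME-180 cells bearing a STAT Inducible Element beta-lactamase reporter; 5 h co-exposure to compound and 40 pM IL-6; values normalized to 300 pM IL-6 and 125 nM JAK inhibitor controls.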

[5] = molecular target: Glucocorticoid receptor (Homo sapiens) (UniProt P04150); test: GR-GFP Redistribution (AID 450;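 active = compounds whose dose series gives a full or clear partial fitted curve of increased nuclear translocation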; note: potency is the fitted concentration of half-maximal effect); conditions: U2OS GR-GFP nuclear translocation, laser cytometry, 2 h
Chain of Glucocorticoid receptor (Homo sapiens) (P04150 whole entry, looked up, the tested form may be a part): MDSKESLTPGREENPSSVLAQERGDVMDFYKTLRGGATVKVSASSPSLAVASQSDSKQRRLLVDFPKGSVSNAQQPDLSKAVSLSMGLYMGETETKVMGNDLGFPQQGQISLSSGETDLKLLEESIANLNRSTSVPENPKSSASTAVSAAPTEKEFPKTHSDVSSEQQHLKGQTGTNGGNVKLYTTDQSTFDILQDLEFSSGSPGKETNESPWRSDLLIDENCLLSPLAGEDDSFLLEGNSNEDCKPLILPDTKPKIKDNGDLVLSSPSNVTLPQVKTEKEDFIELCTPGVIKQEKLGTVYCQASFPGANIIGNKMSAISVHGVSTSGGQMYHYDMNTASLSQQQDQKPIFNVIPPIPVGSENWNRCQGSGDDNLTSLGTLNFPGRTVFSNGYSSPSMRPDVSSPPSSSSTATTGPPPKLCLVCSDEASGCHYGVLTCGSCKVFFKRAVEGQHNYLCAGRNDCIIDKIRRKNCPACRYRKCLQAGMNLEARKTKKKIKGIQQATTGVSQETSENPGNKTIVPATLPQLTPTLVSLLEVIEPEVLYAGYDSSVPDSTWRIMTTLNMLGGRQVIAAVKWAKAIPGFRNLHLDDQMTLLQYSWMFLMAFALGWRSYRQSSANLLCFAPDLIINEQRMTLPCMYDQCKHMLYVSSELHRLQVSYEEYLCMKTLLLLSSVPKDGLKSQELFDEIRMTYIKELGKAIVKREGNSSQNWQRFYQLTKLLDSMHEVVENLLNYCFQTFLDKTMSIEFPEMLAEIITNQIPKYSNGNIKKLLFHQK

[6] = molecular target: Glucocorticoid receptor (Homo sapiens) (UniProt P04150); test: GR-EFC Redistribution (AID 451; calls by dose curve; note: potency is the fitted concentration of half-maximal effect); conditions: CHO-K1 GR-EFC translocation, beta-gal luminescence, 2 h
Outline: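 CHO-K1 cells expressing nuclear EA and GR-ED fragments of b-gal; compounds titrated up to 46 uM final, 2 h at 37 C. GR nuclear translocation read as complemented b-gal luminescence after 1 h RT detection.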

[7] = molecular target: Mitogen-activated protein kinase 10 (Mus musculus) (UniProt Q61831); test: JNK3 AlphaScreen Assay (AID 530; active = well fitted curve in either direction with a large enough effect, not every such curve was filed as active;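 note: kinase came from lysate of stimulated human HepG2 cells; signal reports phosphorylation of biotinylated GST-cJun 1-79 at Ser73 with 10 µM ATP; % is set by controls: 0 for no effect and ±100 for the full control effect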); conditions: JNK3 lysate, c-Jun phosphorylation; series mostly up to 57.1 µM
Outline: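 HepG2 lysate (IL-1b/TNFa pre-activated) + biotin-GST-cJun 1-79 + anti-pSer73 cJun; cpd titration, 15 min RT; ATP 10 uM start; Tris pH 7.6, MgCl2, DTT, vanadate; beads in EDTA buffer; AlphaScreen.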

[8] = molecular target: 3',5'-cyclic-AMP phosphodiesterase 4B (Homo sapiens) (UniProt Q07343); test: qHTS Assay for Inhibitors of PDE-IV (AID 607; active = well fitted activation curve with a large enough effect in the main read-out, with a control signal flat, not every such curve was filed as active; note: % of control where 0% means no effect); conditions: HEK293 ACTOne CNG channel cells, membrane potential fluorescence; series mostly up to 22.9 µM
Chain of 3',5'-cyclic-AMP phosphodiesterase 4B (Homo sapiens) (Q07343 whole entry, looked up): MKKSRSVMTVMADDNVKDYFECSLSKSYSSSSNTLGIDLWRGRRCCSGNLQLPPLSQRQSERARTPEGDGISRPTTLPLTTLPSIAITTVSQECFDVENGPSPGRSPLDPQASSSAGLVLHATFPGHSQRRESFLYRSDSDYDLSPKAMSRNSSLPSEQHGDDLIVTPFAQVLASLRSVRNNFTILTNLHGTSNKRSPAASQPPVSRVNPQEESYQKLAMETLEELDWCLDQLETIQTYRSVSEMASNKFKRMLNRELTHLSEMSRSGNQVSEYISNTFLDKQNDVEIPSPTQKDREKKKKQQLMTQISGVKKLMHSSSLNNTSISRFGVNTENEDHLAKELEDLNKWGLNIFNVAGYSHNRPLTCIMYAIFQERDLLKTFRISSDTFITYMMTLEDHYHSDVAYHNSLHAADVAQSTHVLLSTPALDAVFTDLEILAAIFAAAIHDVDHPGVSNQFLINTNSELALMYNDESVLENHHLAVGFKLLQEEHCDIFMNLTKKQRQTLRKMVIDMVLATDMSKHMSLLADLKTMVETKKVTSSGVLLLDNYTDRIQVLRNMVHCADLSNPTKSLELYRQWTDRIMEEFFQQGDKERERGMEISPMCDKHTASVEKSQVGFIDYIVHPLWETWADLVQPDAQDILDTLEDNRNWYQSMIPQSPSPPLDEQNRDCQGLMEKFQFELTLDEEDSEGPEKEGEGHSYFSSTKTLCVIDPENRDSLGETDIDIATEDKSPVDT
Outline: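 Live HEK293 cells with a modified cyclic nucleotide-gated (CNG) channel report intracellular cAMP via membrane-potential dye fluorescence (ex 535/em 590 nm). Endogenous PDE-IV was targeted. Compounds were tested at up to 22.9 uM final; RO 20-1724 100 uM served as control.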

[9] = qHTS Assay for Lipid Storage Modulators (AID 1519; calls by dose curve; note: potency is the fitted concentration of half-maximal effect); conditions: Drosophila S3 cells, BODIPY lipid droplet/cell ratio, laser cytometry, cells loaded with oleic acid; for activity change, negative = inhibition: at 57.5 µM (top of the series)
Outline: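 Cells seeded at 5,000 per well were treated with compounds over a concentration series and loaded with oleic acid (400 uM, as added). Lipid droplet fluorescence (488 nm excitation, 500-530 nm channel) was read by laser-scanning cytometry and normalized to 20 uM Triacsin C.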

[10] = molecular target: Dual specificity protein kinase CLK4 (Homo sapiens) (UniProt Q9HAZ1); test: qHTS Assay for Inhibitors of CDC-like Kinase 4 (Kinase-Glo Assay) (AID 1770); conditions: recombinant Clk4, Kinase-Glo ATP depletion luminescence; series mostly up to 66.7 µM; note: nearly all actives have a fitted effect of over 65% in size; note: potency is the fitted concentration of half-maximal effect
Chain of Dual specificity protein kinase CLK4 (Homo sapiens) (Q9HAZ1 whole entry, looked up): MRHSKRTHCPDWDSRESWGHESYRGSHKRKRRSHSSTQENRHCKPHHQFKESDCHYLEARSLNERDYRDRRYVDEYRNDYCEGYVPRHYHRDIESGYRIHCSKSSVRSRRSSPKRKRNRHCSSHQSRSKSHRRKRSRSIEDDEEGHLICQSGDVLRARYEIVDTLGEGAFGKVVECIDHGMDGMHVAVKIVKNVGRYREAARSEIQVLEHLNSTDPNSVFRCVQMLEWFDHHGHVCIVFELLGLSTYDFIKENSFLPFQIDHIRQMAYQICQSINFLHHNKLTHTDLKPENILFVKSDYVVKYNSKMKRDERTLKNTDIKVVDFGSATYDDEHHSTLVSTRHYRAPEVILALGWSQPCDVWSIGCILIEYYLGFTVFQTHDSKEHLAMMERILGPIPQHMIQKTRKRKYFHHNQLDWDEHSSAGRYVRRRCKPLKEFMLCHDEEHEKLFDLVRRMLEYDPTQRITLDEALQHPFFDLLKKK
Outline: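 Inhibition was judged from remaining ATP, measured by Ultra-Glo luciferase bioluminescence after Clk4 (25 nM) had acted on RS peptide at 1 uM ATP for 4.5 hours, room temperature.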

[11] = molecular target: Dual specificity protein kinase CLK4 (Homo sapiens) (UniProt Q9HAZ1); test: qHTS Assay for Inhibitors of CDC-like Kinase 4 (ADP-Glo Assay) (AID 1771); conditions: recombinant CLK4, ADP-Glo luminescence; series mostly up to 80 µM; note: nearly all actives have a fitted effect of over 70% in size; note: potency is the fitted concentration of half-maximal effect
Outline: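 In this ADP-Glo format, 1 uM ATP and 100 uM RS peptide served as substrates for 25 nM Clk4 in Mg2+/EGTA/DTT/Triton buffer; reactions ran 1 hr at room temperature before luminescent ADP quantification.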

[12] = molecular target: Dual specificity protein kinase CLK4 (Homo sapiens) (UniProt Q9HAZ1); test: qHTS Assay for Inhibitors of CDC-like Kinase 4 (ADP-FP Assay) (AID 1795); conditions: Transcreener ADP fluorescence polarization; series mostly up to 50 µM; note: nearly all actives have a fitted effect of over 60% in size; note: potency is the fitted concentration of half-maximal effect
Outline: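 Inhibition of ADP formation by 6.25 nM Clk4 is measured using 1 uM ATP and 100 uM RS repeat peptide over one hour. Produced ADP displaces a fluorescent tracer from antibody, lowering polarization.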

[13] = molecular target: Ubiquitin carboxyl-terminal hydrolase 1 (Homo sapiens) (UniProt O94782); test: Inhibitors of USP1/UAF1: Pilot qHTS (AID 504865); conditions: purified USP1/UAF1, Ub-rhodamine cleavage fluorescence; series mostly up to 54.9 µM;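 note: rhodamine fluorescence freed from ubiquitin-rhodamine substrate followed over time; top concentration of the series differs between compounds; % is set by controls: 0 for no effect and ±100 for the full control effect; nearly all actives have a fitted effect of over 35% in size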
Chain of Ubiquitin carboxyl-terminal hydrolase 1 (Homo sapiens) (O94782 whole entry, looked up): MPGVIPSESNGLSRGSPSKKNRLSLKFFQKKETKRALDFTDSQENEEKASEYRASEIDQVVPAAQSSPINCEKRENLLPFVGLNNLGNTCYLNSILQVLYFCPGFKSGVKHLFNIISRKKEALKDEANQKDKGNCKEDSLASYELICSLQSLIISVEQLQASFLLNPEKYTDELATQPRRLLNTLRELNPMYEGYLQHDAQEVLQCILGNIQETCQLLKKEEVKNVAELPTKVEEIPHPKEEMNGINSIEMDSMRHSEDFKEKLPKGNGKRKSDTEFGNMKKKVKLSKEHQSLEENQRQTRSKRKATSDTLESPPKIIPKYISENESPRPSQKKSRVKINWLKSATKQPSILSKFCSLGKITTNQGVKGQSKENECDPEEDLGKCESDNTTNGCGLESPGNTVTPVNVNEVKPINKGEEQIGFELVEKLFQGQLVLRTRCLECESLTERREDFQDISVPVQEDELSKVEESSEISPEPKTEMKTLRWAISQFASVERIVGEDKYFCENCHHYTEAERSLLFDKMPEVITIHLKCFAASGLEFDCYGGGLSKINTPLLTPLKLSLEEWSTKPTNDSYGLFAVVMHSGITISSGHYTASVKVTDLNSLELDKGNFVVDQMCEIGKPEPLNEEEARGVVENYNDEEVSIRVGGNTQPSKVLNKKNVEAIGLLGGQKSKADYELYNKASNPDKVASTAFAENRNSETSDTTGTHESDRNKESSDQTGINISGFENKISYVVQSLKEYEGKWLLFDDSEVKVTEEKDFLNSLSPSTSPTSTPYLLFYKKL
Outline: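 Kinetic fluorescence assay: 1nM USP1/UAF1, 15 min compound preincubation, then 150nM Ub-Rho; 480/540 nm.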

[14] = Primary qHTS for small molecule stabilizers of the endoplasmic reticulum resident proteome: Secreted ER Calcium Modulated Protein (SERCaMP) assay (AID 1508630); conditions: SH-SY5Y GLuc-SERCaMP (Gaussia luciferase released on ER calcium loss) secretion, thapsigargin, luminescence; series mostly up to 38.4 µM; note: % is set by controls: 0 for no effect and ±100 for the full control effect
Outline: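 The SH-SY5Y reporter protocol was run at 3 concentrations up to 38.3 uM (primary) or 11 concentrations (follow-up): 16 h compound, 100 nM thapsigargin for 4 h, then extracellular luciferase luminescence.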

[15] = molecular target: Cytochrome P450 1A2 (Homo sapiens) (UniProt P05177); test: p450-cyp1a2 (AID 410; calls by dose curve; note: potency is the fitted concentration of half-maximal effect); conditions: recombinant CYP1A2, luciferin-ME demethylation, luminescence; series mostly up to 57 µM
Chain of Cytochrome P450 1A2 (Homo sapiens) (P05177 whole entry, looked up): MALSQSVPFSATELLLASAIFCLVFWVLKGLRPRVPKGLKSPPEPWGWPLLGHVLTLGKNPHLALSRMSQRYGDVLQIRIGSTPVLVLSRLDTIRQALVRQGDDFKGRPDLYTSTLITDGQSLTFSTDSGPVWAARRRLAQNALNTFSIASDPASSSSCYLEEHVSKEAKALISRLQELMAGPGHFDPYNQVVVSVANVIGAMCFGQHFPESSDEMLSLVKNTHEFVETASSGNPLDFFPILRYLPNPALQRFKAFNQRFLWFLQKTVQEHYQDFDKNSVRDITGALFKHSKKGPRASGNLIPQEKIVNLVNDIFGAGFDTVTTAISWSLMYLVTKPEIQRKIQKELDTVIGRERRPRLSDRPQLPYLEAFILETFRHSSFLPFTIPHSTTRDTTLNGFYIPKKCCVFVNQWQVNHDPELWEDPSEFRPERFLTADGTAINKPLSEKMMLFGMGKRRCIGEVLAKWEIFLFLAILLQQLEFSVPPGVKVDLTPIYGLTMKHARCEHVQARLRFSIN
Outline: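 Read-out is luminescence from luciferin produced by CYP1A2 demethylation of Luciferin-ME (100uM, at Km). Detection reagent stopped the 60 min NADPH-dependent reaction; signals were normalized to 57 uM furafylline.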

[16] = molecular target: Cytochrome P450 3A4 (Homo sapiens) (UniProt P08684); test: qHTS Assay for Activators of Cytochrome P450 3A4 (AID 885); conditions: recombinant CYP3A4, Luciferin-PPXE luminescence, 60 min; series mostly up to 57.1 µM; note: nearly all actives have a fitted effect of over 65% in size
Chain of Cytochrome P450 3A4 (Homo sapiens) (P08684 whole entry, looked up): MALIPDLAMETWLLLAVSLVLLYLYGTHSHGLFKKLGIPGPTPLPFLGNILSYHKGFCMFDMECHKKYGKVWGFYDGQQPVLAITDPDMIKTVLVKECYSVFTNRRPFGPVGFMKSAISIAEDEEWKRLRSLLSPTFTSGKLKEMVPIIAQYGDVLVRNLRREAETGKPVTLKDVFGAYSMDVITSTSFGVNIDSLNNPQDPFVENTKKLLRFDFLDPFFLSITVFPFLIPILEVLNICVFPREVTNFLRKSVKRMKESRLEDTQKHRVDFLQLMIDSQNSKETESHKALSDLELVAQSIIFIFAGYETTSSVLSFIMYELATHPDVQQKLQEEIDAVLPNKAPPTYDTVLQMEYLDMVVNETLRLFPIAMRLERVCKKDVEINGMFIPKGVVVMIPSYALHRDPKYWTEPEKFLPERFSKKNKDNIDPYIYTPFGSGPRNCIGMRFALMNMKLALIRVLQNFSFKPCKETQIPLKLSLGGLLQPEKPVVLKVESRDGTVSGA
Outline: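 Using 20nM recombinant human CYP3A4 in potassium phosphate (200mM), substrate Luciferin-PPXE at 25uM, luminescent luciferin detection followed a 60-min RT NADPH reaction; data scaled to 57 uM ketoconazole.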

[17] = measured here: cell count channel max response
[18] = measured here: lipid channel max response

COCCn1c(=O)c(-c2ccc(F)cc2)nc2cnc(OC)nc21
6.98%: max response [9, 17]
9.8%: max response [9, 18]
inactive: Potency [1] > 11.4 µM | activity change, negative = inhibition [2] -3.31% | activity change, negative = inhibition [3] 15.2% | activity, negative = inhibition [4] -15% | Potency [5] > 9.22 µM | Potency [6] > 46 µM | outcome [7] | Potency [8] | activity change, negative = inhibition [9] 4.45% | Potency [10] | Potency [11] | Potency [12] | Potency [13] | Potency [14]

COc1ccc(-c2nc3cnc(N4CCOCC4)nc3n(C)c2=O)cc1
7.61%: max response [9, 17]
5.75%: max response [9, 18]
inactive: Potency [1] > 11.4 µM | activity change, negative = inhibition [2] -14.2% | activity change, negative = inhibition [3] -0.157% | activity, negative = inhibition [4] -2.93% | Potency [5] > 9.22 µM | Potency [6] > 46 µM | outcome [7] | Potency [8] | activity change, negative = inhibition [9] 1.23% | Potency [10] | Potency [11] | Potency [12] | Potency [13] | Potency [14]

Cc1noc(C)c1-c1ccc2ncnc(Nc3ccc(F)cc3)c2c1
inactive: Potency [1] > 11.4 µM | activity change, negative = inhibition [2] -20.2% | activity, negative = inhibition [4] -24.6% | Potency [5] > 46 µM | Potency [6] > 46 µM | outcome [7] | Potency [8] | Potency [16] | activity change, negative = inhibition [9] 6.07% | Potency [13] | Potency [14]
29.1%: max response [9, 18]
active: Potency [15] 3.98 µM | Potency [10] 4.47 µM | Potency [11] 6.31 µM | Potency [12] 3.16 µM
23.8%: max response [9, 17]

CN(C)C(=O)c1ccc(-c2cc(-n3ccnc3)ncn2)cc1
14.1%: max response [9, 17]
16.5%: max response [9, 18]
inactive: Potency [1] > 11.4 µM | activity change, negative = inhibition [2] -15.5% | activity change, negative = inhibition [3] 7.69% | activity, negative = inhibition [4] 7.04% | Potency [5] > 46 µM | Potency [6] > 46 µM | outcome [7] | Potency [8] | activity change, negative = inhibition [9] 4.31% | Potency [13] | Potency [14]
active: Potency [10] 11.2 µM | Potency [11] 10 µM | Potency [12] 12.6 µM

O=c1c(-c2ccc(F)cc2)nc2cnc(Nc3ccccc3)nc2n1C[C@H]1CCCO1
active: Potency [15] 2 µM | Potency [9] 3.55 µM
inactive: Potency [1] > 11.4 µM | activity change, negative = inhibition [2] -19.3% | Potency [5] > 9.22 µM | Potency [6] > 46 µM | outcome [7] | Potency [8] | Potency [16] | Potency [10] | Potency [11] | Potency [12] | Potency [13] | Potency [14]
-27.1%: max response [9, 17]
-76%: max response [9, 18]

COc1ccc(-c2nc3cnc(Nc4ccccc4)nc3n(Cc3cccs3)c2=O)cc1
23.5%: max response [9, 18]
inactive: Potency [1] > 11.4 µM | activity change, negative = inhibition [2] 19.7% | activity change, negative = inhibition [3] 23.4% | Potency [5] > 9.22 µM | Potency [6] > 46 µM | outcome [7] | Potency [8] | activity change, negative = inhibition [9] 0.81% | Potency [10] | Potency [11] | Potency [12] | Potency [13] | Potency [14]
23.8%: max response [9, 17]
